# Where “and” joins values, the source holds several entries; their conditions need not be identical. Equal values may be shown once. Where a structure was tested more than once in an assay, its records may differ in their call. Calls of active or inactive are those of the source. The calls were made as follows: active = hit-call score of the fitted dose curve at least 0.9, where 1 is the maximum; inactive = score below 0.9.
# Read-out: Intercellular Adhesion Molecule 1 (ICAM1), ICAM1 (gene 3383)
# Experiment: BSK_KF3CT_ICAM1: BioMAP Diversity Plus: KF3CT Assay for Intercellular Adhesion Molecule 1 (ICAM1) Biomarker Activity (AID 2283067)
# Conditions: primary human keratinocytes with fibroblasts; actives raise or lower the signal
# Protocol: BSK_KF3CT is a cell-based, multiplexed-readout assay that uses keratinocytes and foreskin fibroblasts, a human skin primary cell co-culture, with measurements taken at 24 hours after chemical dosing in a 96-well plate.BSK_KF3CT_ICAM1 is an assay component measured in the BSK_KF3CT assay. It measures ICAM-1 antibody related to regulation of gene expression using ELISA technology.Data from the assay component BSK_KF3CT_ICAM1 was analyzed into 1 assay endpoint. This assay endpoint, BSK_KF3CT_ICAM1, was analyzed with bidirectional fitting relative to DMSO as the negative control and baseline of activity. Using a type of binding reporter, gain or loss-of-signal activity can be used to understand changes in the signaling as they relate to the gene ICAM1. Furthermore, this assay endpoint can be referred to as a primary readout, because this assay has produced multiple assay endpoints where this one serves a signaling function. To generalize the intended target to other relatable targets, this assay endpoint is annotated to the cell adhesion molecules intended target family, where the subfamily is Immunoglobulin CAM.
# The levels of cell surface (or secreted, indicated by the prefix "s") biomarker endpoints were measured by ELISA. Overt cytotoxicity to cells in confluent adherent cultures (all systems other than the BT system) was assessed by measuring total protein levels using sulforhodamine B (SRB) staining in parallel cultures at the time of biomarker measurements, indicated as SRB endpoints. For proliferation assays for adherent cell types, individual cell types are cultured at sub-confluence and relative cell numbers quantified by SRB staining at time points optimized for each system (48 h: 3C and CASM3C systems; 72 h: BT and HDF3CGF systems; 96 h: SAg system). SRB was performed by staining cells with 0.1% SRB after fixation with 10% TCA and reading wells at 560 nm.Viability and proliferation of PBMC (T cells) was quantified by Alamar Blue reduction for the SAg and BT systems. For PBMC viability (referred to as PBMC Cytotoxicity within the assay endpoint names), cells were plated (75,000/well in a 96-well plate) and then chemical samples added for 1 h before addition of activators, SEB and TSST-1 (20 ng/mL final concentration each). Cells were incubated for 90 h. Then, Alamar Blue (20 uL/well) (Invitrogen, Cat DAL1100) was added for 6 h, and the plates were read with a fluorescence microplate reader at 546/580 nm (excitation/emission). For PBMC proliferation, cells were plated and activated as above but incubated for only 16 h prior to addition of Alamar Blue. Plates were read after 6 h.
SMILES,outcome,AC50
OC(c1ccc(Cl)cc1)(c1cncnc1)c1ccccc1Cl (stereo not given),inactive,
COC(=O)C(C)Oc1ccc(Oc2ccc(Cl)cc2Cl)cc1 (stereo not given),inactive,25.1 µM (active)
CC1COC(Cn2cncn2)(c2ccc(Oc3ccc(Cl)cc3)cc2Cl)O1 (stereo not given),,38.2 µM (active)
CC(C)(C)c1ccc(CSc2cnn(C(C)(C)C)c(=O)c2Cl)cc1,inactive,
CCCCOC(=O)c1ccccc1C(=O)OCCCC,inactive,
CS/C(C)=N/OC(=O)N(C)SN(C)C(=O)O/N=C(\C)SC,,11.1 µM (active)
C=CC1(C)OC(=O)N(c2cc(Cl)cc(Cl)c2)C1=O (stereo not given),inactive,
CO/C=C(/C(=O)OC)c1ccccc1Oc1cc(Oc2ccccc2C#N)ncn1,inactive,
Cc1c(F)c(F)c(COC(=O)C2C(/C=C(\Cl)C(F)(F)F)C2(C)C)c(F)c1F (stereo not given),inactive,
CCNc1nc(Cl)nc(NC(C)C)n1,inactive,
CC(Oc1ccc(Cl)cc1Cl)C(=O)O (stereo not given),inactive,
CC(C)Oc1cc(-n2nc(C(C)(C)C)oc2=O)c(Cl)cc1Cl,inactive,
N#CC(CCc1ccc(Cl)cc1)(Cn1cncn1)c1ccccc1 (stereo not given),inactive,
CCOc1cc(Oc2ccc(C(F)(F)F)cc2Cl)ccc1[N+](=O)[O-],inactive,
COC(=O)N(OC)c1ccccc1COc1ccn(-c2ccc(Cl)cc2)n1,inactive,
N#Cc1cc(Br)c(O)c(Br)c1,inactive,
CCCC1COC(Cn2cncn2)(c2ccc(Cl)cc2Cl)O1 (stereo not given),inactive,
COC(=O)c1ccccc1C(=O)OC,inactive,
CCNc1nc(Cl)nc(NCC)n1,inactive,
CCOC(=O)C(Cl)Cc1cc(-n2nc(C)n(C(F)F)c2=O)c(F)cc1Cl (stereo not given),inactive,

SMILES,outcome,AC50
N#Cc1nn(-c2c(Cl)cc(C(F)(F)F)cc2Cl)c(N)c1S(=O)C(F)(F)F (stereo not given),inactive,
COc1nc(C)nc(NC(=O)NS(=O)(=O)c2ccccc2Cl)n1,inactive,
CCOP(=S)(OCC)SCn1c(=O)oc2cc(Cl)ccc21,,7.36 µM (active)
CCON=C(CC)C1=C(O)CC(c2c(C)cc(C)cc2C)CC1=O (stereo not given),inactive,
O=C(O)c1nc(Cl)ccc1Cl,inactive,
COc1ccc(C(c2ccc(OC)cc2)C(Cl)(Cl)Cl)cc1,inactive,
CNC(=O)ON=CC(C)(C)SC,inactive,
CCOC(=O)CC(SP(=S)(OC)OC)C(=O)OCC (stereo not given),inactive,
CON(C)C(=O)Nc1ccc(Cl)c(Cl)c1,inactive,
COP(=S)(OC)Oc1nc(Cl)c(Cl)cc1Cl,inactive,
COC(=O)C=C(C)OP(=O)(OC)OC,inactive,
COc1nc(C)nc(NC(=O)NS(=O)(=O)c2ccccc2CCC(F)(F)F)n1,inactive,
Oc1ccccc1-c1ccccc1,inactive,
COP(N)(=O)SC (stereo not given),inactive,
Cc1ccc(-c2c(Cl)nc(C#N)n2S(=O)(=O)N(C)C)cc1,inactive,
CCCCNC(=O)OCC#CI,,35.1 µM (active) and 15.5 µM (active)
O=C(O)COc1nc(Cl)c(Cl)cc1Cl,inactive,
CC1=C(C(=O)Nc2ccccc2)SCCO1,inactive,
COc1cnc(OC)n2nc(NS(=O)(=O)c3c(OCC(F)F)cccc3C(F)(F)F)nc12,inactive,

# Source: PubChem BioAssay (EPA / NIEHS)
